Bioassay records (PubChem)
hNpr1 antagonist – blocks ANP-stimulated signaling of human Npr1 receptor; Potency, µM (doses to about 46.3 µM), without a hit: at the top dose activity change, negative = inhibition, hits mostly inhibitors; AID 1347048; hit rate 1.6% among 76,000; HEK293 hNpr1 GloSensor cGMP, ANP-stimulated luminescence; P16066; calls by dose curve; further: nearly all actives have a fitted effect of over 60% in size
Target sequence (P16066 whole entry, looked up): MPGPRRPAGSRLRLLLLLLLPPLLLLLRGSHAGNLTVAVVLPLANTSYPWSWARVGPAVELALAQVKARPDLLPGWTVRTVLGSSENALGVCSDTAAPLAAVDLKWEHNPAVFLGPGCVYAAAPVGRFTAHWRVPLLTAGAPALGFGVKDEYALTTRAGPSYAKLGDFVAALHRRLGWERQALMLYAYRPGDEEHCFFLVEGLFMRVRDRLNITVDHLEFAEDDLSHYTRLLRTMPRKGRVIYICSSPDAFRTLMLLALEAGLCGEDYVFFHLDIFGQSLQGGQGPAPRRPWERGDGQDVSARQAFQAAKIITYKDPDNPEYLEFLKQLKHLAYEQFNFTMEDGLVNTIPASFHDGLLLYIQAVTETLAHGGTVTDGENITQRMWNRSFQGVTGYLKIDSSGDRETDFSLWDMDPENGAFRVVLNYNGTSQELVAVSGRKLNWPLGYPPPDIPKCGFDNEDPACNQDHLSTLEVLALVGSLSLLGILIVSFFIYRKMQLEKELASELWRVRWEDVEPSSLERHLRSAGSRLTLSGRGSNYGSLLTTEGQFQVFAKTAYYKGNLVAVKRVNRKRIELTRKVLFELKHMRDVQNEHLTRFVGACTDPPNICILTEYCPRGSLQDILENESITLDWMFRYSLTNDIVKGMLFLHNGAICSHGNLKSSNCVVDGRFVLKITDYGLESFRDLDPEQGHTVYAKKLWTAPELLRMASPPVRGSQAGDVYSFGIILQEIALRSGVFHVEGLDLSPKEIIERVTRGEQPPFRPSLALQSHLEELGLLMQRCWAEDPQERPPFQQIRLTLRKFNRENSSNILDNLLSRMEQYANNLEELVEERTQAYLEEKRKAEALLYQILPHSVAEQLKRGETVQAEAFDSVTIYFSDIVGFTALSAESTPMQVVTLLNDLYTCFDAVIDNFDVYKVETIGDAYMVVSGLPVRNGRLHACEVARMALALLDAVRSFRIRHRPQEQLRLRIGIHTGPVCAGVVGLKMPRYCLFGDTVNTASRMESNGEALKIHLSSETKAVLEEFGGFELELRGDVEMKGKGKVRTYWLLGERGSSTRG
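Compound pre-incubated 30 min at room temperature on GloSensor-loaded HEK293 cells stably carrying hNpr1 and the pGS-40F cGMP biosensor. Stimulation uses hNppA at 0.1 nM final; luminescence is taken at baseline and 20 min post-agonist.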
FLuc inh – Photinus pyralis luciferase inhibition; P08659; purified P. pyralis luciferase, luminescence, biochemical; Potency, µM (top dose mostly 115 µM), most hits filed as inhibitors; hit rate 2.5% among 76,000; AID 1347043; further: nearly all actives have a fitted effect of over 65% in size
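Luminescence read by CCD imaging after purified firefly luciferase (10nM final) was added to substrate buffer holding 10uM D-luciferin and 10uM ATP, pH 7.5, pre-dosed with compound.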
HEK293 tox – kills HEK 293 cells | HEK 293 viability, ATP luminescence (CellTiter-Glo), 48-72 h | Potency, µM (doses to about 115 µM), inactives show at the top dose activity change, negative = cytotoxicity, usual class: inhibitors | hit rate 6.6% among 94,000; further: nearly all actives have a fitted effect of over 60% in size
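HEK 293 seeded at 250 cells/well receive compound via pintool. After 48 or 72 hr at 37 degree Celsius, 5% CO2 and 95% humidity, CellTiter-Glo is dispensed and luminescence read following 10 min at room temperature.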
3T3 cytotox – cytotoxic compounds in NIH 3T3 cells | Potency, µM (series often up to 96.7 µM), without a hit: top-dose activity change, negative = cytotoxicity, most hits filed as inhibitors | NIH 3T3 viability, CellTiter-Glo ATP luminescence, 48-72 h | hit rate 4.3% among 94,000; further: nearly all actives have a fitted effect of over 55% in size
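First NIH 3T3 cells are plated at 400 cells/well; next compound is pinned in; then plates incubate 48 or 72 hr at 37 °C; finally CellTiter-Glo is added and luminescence read after 10 min.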
Starred values were filed as active, the others as inactive; i = inactive; ? = inconclusive; nt = no result given; [ ] = another dose, or the depositor's remark. In the library only some 11% were active in any assay of this set; here they are far more common. Unless noted, the call rests on the fitted dose curve; in most records, active means well fitted curve in the direction sought with a large enough effect; inconclusive means small, poorly fitted or top-dose-only effect, or another doubt; inactive means no such curve, though single readings can be large; an effect the other way counts as inactive or inconclusive. On the % scale 0 is the no-effect control and ±100 the full control effect; potency means the concentration at half of the fitted maximal effect.

SMILES	hNpr1 antagonist	FLuc inh	HEK293 tox	3T3 cytotox
CC1=C[C@@H](CN2C(=O)C(C)=C(C)C2=O)[C@H](C(C)C)C[C@H]1Cc1nc2ccccc2[nH]1	?	i	22µM*	25µM*
Cc1noc2c(N(C)C)cc(-c3cccc(C(F)(F)F)c3)nc12	-24%[70.6 µM]	i	-13%[172 µM]	?
CNC(=O)c1cc(C2CC2)nc2onc(C3CCN(C(=O)C4CCCC4)CC3)c12	nt	nt	3%	-17%
O=C(Cc1ccccn1)N1CCCC2(CN[S+](=O)([O-])c3cccnc3N2)C1 (configuration not stated)	nt	nt	-7%	i
COc1ccc(-c2ccc3c(c2)C(=O)N2CC[C@H](NC(=O)C4CCCC4)[C@H]2C(=O)N3)cc1	-3%[70.6 µM]	22µM*	-25%[172 µM]	?
O=C(Cc1ccc(N(Cc2ccc(F)cc2)C(=O)c2ccco2)cc1)Nc1ccc(F)cc1	-3%	i	?	32µM*
CCc1noc(-c2ccn3c(CNC(=O)Cc4ccc(Cl)cc4)nnc3c2)n1	5%	i	-6%	2%
Cc1ccc(S(=O)(=O)N2CCCC(Cn3c(C)nc4cccnc43)C2)cc1 (configuration not stated)	-19%	i	?	?
O=C(Nc1ccc(Oc2ccccc2)cc1)N[C@H]1CO[C@H]2[C@@H]1OC[C@H]2OC(=O)Nc1cccc(C(F)(F)F)c1	-15%	i	-32%	-34%
COc1cccc(-c2cnc3[nH]cc(CC(=O)NCc4cccnc4)c3c2)c1	?	i	?	?
Cn1cc(-c2cnc3[nH]cc(CC(=O)Nc4cccc(F)c4)c3c2)cn1	-23%[70.6 µM]	i	45µM*	?
O=C(NCCN1CCCC1)c1ccc(-c2ccc(N3CCSCC3)nc2)cc1	-17%	14µM*	?	?
Cc1nc(N2CCC(NC(=O)c3ccccn3)CC2)cc(C(F)(F)F)n1	?	i	?	?
COc1ccc(NC(=O)C2CCc3nnc(CNC(=O)NC(C)(C)C)n32)cc1 (configuration not stated)	nt	nt	2%	-17%
CCCC1=Nc2cc(C(=O)NCCCN3CCCCC3CC)ccc2Sc2ccc(C)cc21 (configuration not stated)	-18%	i	?	7.1µM*
COc1cccc(-c2ccccc2CN)c1	nt	nt	-16%[172 µM]	-8%[138 µM]
COc1ccc(C(=O)N2CCCC3(C2)NC(=O)N(Cc2ccc(Cl)cc2)C3=O)cc1 (configuration not stated)	-13%	i	50µM*	-20%
Cn1ncc2c(C(=O)NCc3cccc(F)c3)cc(-c3ccccc3F)nc21	nt	nt	45µM*	?
CC1(C)CNC(=O)c2nc(CCSCc3ccco3)[nH]c2C1	-1%	i	0%	0%
Cc1cc(-c2ccnc(-c3nnc(C)n3-c3ccccc3)c2)ccn1	0%[70.6 µM]	i	45µM*	25µM*
Cc1ccc(S(=O)(=O)N2CC(c3noc(-c4cccnc4)n3)C2)cc1Cl	-16%	i	?	-19%
CN(CCNC(=O)c1cccnc1N1CC2CC(C1)[C@H]1CCCC(=O)N1C2)C1CCCCC1 (some centres not stated)	1%	i	?	?
O=S(=O)(c1ccc2c(c1)CCC2)N1CCCCC1c1nc(CCOCC2CC2)no1 (configuration not stated)	-12%	i	40µM*	28µM*
CCOC(=O)C1(Cc2cccc(Cl)c2)CCCN(C(=O)c2csc(C(C)=O)c2)C1 (configuration not stated)	-17%	?	40µM*	-19%
CCOC(=O)c1ccc(NC(=O)Cn2c(N3CCN(c4ccccc4)CC3)nc(C)cc2=O)cc1	-18%	i	40µM*	32µM*
SMILES	hNpr1 antagonist	FLuc inh	HEK293 tox	3T3 cytotox
CC1=C[C@@H](CN(C)CCN(C)C)[C@H](C(C)C)C[C@H]1Cc1nnc(-c2ccccc2)o1	2%[70.6 µM]	i	45µM*	28µM*
Cn1ccc(Nc2nccc3c(=O)cc(-c4cn[nH]c4)oc23)n1	0%[70.6 µM]	i	?	79µM*
CCc1ccc(NC(=O)Cn2ccn3nc4c(c3c2=O)CC(C)CC4)cc1 (configuration not stated)	0%	i	45µM*	?
CSc1cccc(NC(=O)c2ccc3c(c2)N(C)C2CCCCN2C3=O)c1 (configuration not stated)	-7%	?	40µM*	?
COc1ccc(C)cc1NC(=O)C1CC(=O)N(c2n[nH]c3cc(Br)ccc23)C1 (configuration not stated)	-19%	i	45µM*	?
CCNC(=O)NC1=N[C@@]23CO[C@H](c4ccccc4)C[C@@H]2CC(=O)[C@H]3S1	nt	nt	?	-42%
Cc1noc(C)c1-c1cnc(Nc2ccc(F)cc2)c2c1CCO2	6%[70.6 µM]	i	?	?
CCCNC(=O)[C@@H]1Cc2cn(Cc3cccnc3)c3cccc(c23)[C@H](CC(C)C)N1	-2%[70.6 µM]	i	?	89µM*
CN1CCN(c2cc(=O)c3ccnc(Nc4ccccn4)c3o2)CC1	1%[70.6 µM]	i	-6%[172 µM]	?
COc1ccccc1NC(=O)c1cc2c(n1C)CCN(Cc1ccc(F)cc1)C2	6%	16µM*	32µM*	?
O=C(NC1CCCN(c2cc(-c3ccccc3)[nH]n2)C1)c1ccc(Cl)cc1 (configuration not stated)	-11%	i	?	?
CCn1cc(-c2ccc(Cl)cc2)cc1C(=O)N1CCN(c2ccccn2)CC1	?	i	?	?
O=C(C1CCOC1)N1CC(Oc2cccc(-c3nc(-c4ccccc4)no3)c2)C1 (configuration not stated)	-19%	45µM*	?	?
CN1C(=O)C2(CCN(C(=O)c3ccccc3F)C2)c2ccccc21 (configuration not stated)	3%[70.6 µM]	i	?	-17%[138 µM]
CC(c1ccc(-c2ccc(N3CCN(C)CC3)nn2)cc1)N1CCCCC1 (configuration not stated)	9%	i	?	-5%
O=C(Cc1ccccn1)N1CCCC1C(=O)N1CCCC1c1nc2ccncc2[nH]1 (configuration not stated)	nt	nt	-7%	-5%
O=C(C1CCCN1c1nccc(Nc2ccccc2F)n1)N1CCN(Cc2ccccc2)CC1 (configuration not stated)	nt	nt	32µM*	?
COc1ccc(F)cc1-c1ccc(CN2CCCCC2C(=O)NC2CCC2)cc1 (configuration not stated)	nt	nt	35µM*	?
O=[S+]([O-])(Nc1cccnc1)c1ccc2c(c1)OCCN(Cc1ccncc1F)C2	0%[70.6 µM]	i	-18%[172 µM]	35µM*
Cc1cc2c(-c3cccc(S(C)(=O)=O)c3)nc(-c3c(C)noc3C)cc2[nH]1	?	i	?	8.9µM*
CC1CCN(C(=O)C[C@@H]2c3nc(NC(=O)c4ccc(F)cc4)sc3C[C@@H]3[C@](C)(CO)[C@H](O)CC[C@]32C)CC1	0%	i	?	79µM*
Cc1ccsc1C(=O)N1CCC(Cc2nc(-c3ccncc3)n[nH]2)CC1	nt	nt	-6%	-13%
O=C(NC1CCCN(c2ccc3nnc(-c4ccccc4)n3n2)C1)c1ccccc1 (configuration not stated)	nt	nt	35µM*	28µM*
